Measurements from PubChem BioAssay.
The source made the active and inactive calls. Cut-off read from the data, not from the text of the source, unless noted: active = inhibition above about 80%; inactive = the rest.

What was measured:
[1] = viability loss with induced miR-34 in A549 – imaging, A549 dox-inducible miR-34, nuclei and caspase counts, primary screen (AID 1347080;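 active = compounds whose cell count with miR-34 switched on is under 0.7 times the count with it off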); details: A549 miR-34 inducible, Hoechst nuclei count, 48 h
[2] = MELAS cybrid and Rieske KO viability enhancers – cell-based, MELAS cybrids, Rieske KO mouse fibroblasts, CellTiter-Glo, primary screen (AID 1508586;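 active = mean z-score across replicates of 1.96 or higher in either the MELAS or the Rieske mutant cell line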;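 note: z relative to plate mean and SD of compound and empty wells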); details: low glucose
[3] = growth inhibition, single agent or in combination, cell-based, chromothripsis tumors, cisplatin or BGB combos (AID 1671449); details: LFS_MB_P medulloblastoma cells;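 note: cells exposed for 96 hours; 0% = vehicle DMSO and 100% = killing by high DMSO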
[4] = growth inhibition, single agent and combos, cell-based, chromothripsis tumors, cisplatin or BGB combos (AID 1671450); details: HDN33 neuroblastoma cells, stronger effect = higher value;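 note: cells exposed to compound for four days; 0% = vehicle DMSO and 100% = cell killing by high DMSO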
[5] = growth inhibition, single agents and combos, ICB984, cell-based, cisplatin or BGB combos, synergistic combos for chromothripsis tumors (AID 1671451; call rule not given here;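 note: cells exposed for 96 hours before readout; 0% = vehicle DMSO and 100% = killing by high DMSO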); details: ICB984 medulloblastoma cells, drug combinations, stronger effect = higher value
[6] = growth inhibition, single agents and combos, LFS_MB_1R, cell-based, cisplatin or BGB combos, synergistic combos for chromothripsis tumors (AID 1671452); details: LFS_MB_1R medulloblastoma cells, stronger effect = higher value;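 note: cells exposed for 96 hours before readout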
[7] = growth inhibition, single agents and combos, HTB85, cell-based, BGB or cisplatin IC20 combos, synergistic combos for chromothripsis tumors (AID 1671453); details: HTB85 osteosarcoma cells, drug combinations, stronger effect = higher value;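 note: cells exposed for 96 hours before readout; 0% = vehicle DMSO and 100% = high DMSO killing control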
[8] = growth inhibition, single agents and combos, CRL2098, cell-based, BGB or cisplatin IC20 combos, synergistic combos for chromothripsis tumors (AID 1671454); details: CRL2098 osteosarcoma cells, drug combinations, stronger effect = higher value;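 note: cells exposed for 96 h before readout; 0% = vehicle DMSO and 100% = killing by high DMSO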
[9] = growth inhibition, single agents and combos, HD-MB03, cell-based, BGB or cisplatin IC20 combos, synergistic combos for chromothripsis tumors (AID 1671455; in the data active = inhibition above about 83%;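 note: 0% = vehicle DMSO and 100% = high DMSO as cytotoxic control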); details: HD-MB03 medulloblastoma cells, stronger effect = higher value
[10] = growth inhibition, single agents and combos, UWB1.289, cell-based, BGB or cisplatin combos, synergistic combos for chromothripsis tumors (AID 1671456); details: UWB1.289 ovarian carcinoma cells, stronger effect = higher value;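 note: cells exposed to compound for four days; 0% = vehicle DMSO and 100% = killing by high DMSO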
[11] = growth inhibition, single agents and combos, LFS_MB_2R, cell-based, cisplatin combos, synergistic combos for chromothripsis tumors (AID 1671457); details: LFS_MB_2R medulloblastoma cells, stronger effect = higher value;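 note: cells exposed to compound for four days before readout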
[12] = growth inhibition, MDA-MB-436, cell-based, BGB or cisplatin combos, synergistic combos for chromothripsis tumors (AID 1671458; call rule not given here;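 note: cells exposed for 96 hours; 0% = vehicle DMSO and 100% = killing by high DMSO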); details: MDA-MB-436 breast carcinoma growth inhibition, drug combinations, stronger effect = higher value
[13] = UWB1.289_BRCA1 ovarian cancer growth, cell-based, BGB or cisplatin combinations (AID 1671459); details: UWB1.289 BRCA1 ovarian carcinoma, drug combinations, stronger effect = higher value
[14] = drug combination toxicity in non-malignant astrocytes – cell-based, BGB or cisplatin IC20 combos, cytotoxicity control for chromothriptic childhood tumor combination screen (AID 1671460); details: Human astrocytes, viability inhibition, drug combinations, at 0.5 µM, stronger effect = higher value;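 note: cells exposed to compounds for 96 hours before viability readout; 0% = vehicle and 100% = killing control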
[15] = BT084 cell growth, single and combined drugs, ICGC_MB145, cisplatin and BGB IC40 combos (AID 1671461); details: BT084 medulloblastoma cells, drug combinations, stronger effect = higher value;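 note: cells exposed to drugs for 96 hours; 0% = vehicle DMSO and 100% = high DMSO full killing control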
[16] = RCMB18 cell growth, single agent and combined, cisplatin and BGB IC40 combos (AID 1671462); details: RCMB18 medulloblastoma cells, stronger effect = higher value;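 note: cells exposed to compound for four days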
[17] = CRL1545 cell growth, single agent and combined, cisplatin and BGB IC20 combos (AID 1671464); details: CRL1545 osteosarcoma cells, stronger effect = higher value;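 note: cells exposed to compound for 96 hours before readout; 0% = vehicle DMSO and 100% = high DMSO killing control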
[18] = measured here: combination with BGB IC40, at 0.05 µM
[19] = measured here: with BGB IC20 combination, at 0.5 µM
[20] = measured here: with cisplatin IC20 combination, at 0.5 µM
[21] = measured here: combination with cisplatin, at 0.5 µM
[22] = measured here: combination with cisplatin, at 5 µM

With `CC1OC(n2cc(F)c(=O)[nH]c2=O)C(O)C1O` (centres undefined) the fold change ([1]; stronger effect = lower value, cell number ratio, induced over uninduced) was 0.451 (active), the fold change ([1]; measured here: relative caspase fold change +Dox/-Dox) was 2.09 and the cell count ([1]; measured here: total cells with miR-34 induction, stronger effect = lower value) was 2920. The cell count ([1]; measured here: total cells without miR-34 induction) was 6480, the z-score ([2]; MELAS cybrid survival, CellTiter-Glo 48 h, stronger effect = higher value) was -0.306 (inactive) and the z-score ([2]; Rieske KO mouse fibroblast survival, CellTiter-Glo 72 h) was 0.652. The inhibition ([3]; at 0.5 µM, stronger effect = higher value) was -9.42% (inactive), the inhibition ([3]; measured here: combination with BGB IC20, at 0.005 µM) was -7.8% and the inhibition ([3]; measured here: combination with BGB IC40, at 0.005 µM) was -40.7%. The inhibition [3, 18] was -29.6%, the inhibition ([3]; measured here: combination with cisplatin, at 0.5 µM, stronger effect = higher value) was -29.8% and the inhibition ([3]; measured here: combination with cisplatin, at 5 µM, stronger effect = higher value) was -27.3%. For the same compound, the inhibition ([4]; BGB combo, at 5 µM) was -8.24%, the inhibition ([4]; at 0.5 µM) was -30.6% (inactive) and the inhibition ([4]; cisplatin combo, at 5 µM) was -12.9%. For the same compound, the inhibition [4, 19] was -22.1%, the inhibition [4, 20] was -19.8% and the inhibition ([4]; single agent, at 5 µM) was -20.3%. For the same compound, the inhibition ([5]; BGB IC20 combo, at 0.005 µM) was -5.88%, the inhibition ([5]; BGB IC40 combo, at 0.005 µM) was -26.6% and the inhibition ([5]; BGB IC40 combo, at 0.05 µM) was -7.54%. The inhibition ([5]; at 0.5 µM) was -15.5% (inactive), the inhibition ([5]; cisplatin combo, at 0.05 µM) was -10.5% and the inhibition ([5]; cisplatin combo, at 0.5 µM) was -3.76%. The inhibition ([5]; cisplatin combo, at 5 µM) was -40.8%, the inhibition ([5]; measured here: 5 uM single agent, at 5 µM) was -21.2% and the inhibition ([6]; at 0.5 µM) was -23.1% (inactive). The inhibition [6, 18] was -35.1%, the inhibition [6, 21] was -21.6% and the inhibition [6, 22] was -58.4%. For the same compound, the inhibition ([7]; at 0.5 µM) was -23.8% (inactive), the inhibition ([7]; measured here: with BGB IC20, at 0.5 µM) was -38.6% and the inhibition ([7]; measured here: with BGB IC20, at 5 µM) was -31%. The inhibition ([7]; measured here: with cisplatin IC20, at 0.5 µM) was -26.6%, the inhibition ([7]; measured here: with cisplatin IC20, at 5 µM) was -40.3% and the inhibition ([7]; single agent, at 5 µM) was -22%. For the same compound, the inhibition ([8]; at 0.5 µM) was -5.43% (inactive), the inhibition ([8]; measured here: combination with BGB at IC20, at 0.5 µM) was -21.1% and the inhibition ([8]; measured here: combination with cisplatin at IC20, at 0.5 µM) was -73.9%. For the same compound, the inhibition ([9]; at 0.5 µM) was -15.3% (inactive), the inhibition ([9]; measured here: combo with BGB at IC20, at 0.5 µM) was -17.8% and the inhibition ([9]; measured here: combo with cisplatin at IC20, at 0.5 µM) was -10.3%. For the same compound, the inhibition ([10]; at 0.5 µM) was -6.51% (inactive), the inhibition ([10]; measured here: inhibition with BGB combination, at 0.05 µM) was -35.5% and the inhibition ([10]; measured here: inhibition with cisplatin combination, at 0.05 µM) was -17.5%. For the same compound, the inhibition ([11]; at 0.5 µM) was -17.7% (inactive), the inhibition [11, 21] was -12.9% and the inhibition [11, 22] was -95.4%. For the same compound, the inhibition ([12]; at 0.5 µM) was -32.6% (inactive), the inhibition ([12]; measured here: BGB combination, at 0.5 µM) was -38.6% and the inhibition ([12]; measured here: BGB combination, at 5 µM) was -19.2%. It also gave an inhibition ([12]; measured here: cisplatin combination, at 0.5 µM) of -54.4%, an inhibition ([12]; measured here: cisplatin combination, at 5 µM) of 12% and an inhibition ([13]; BGB combination, concentration series, at 5 µM) of -3.82%. For the same compound, the inhibition ([13]; at 0.5 µM) was -19.6% (inactive), the inhibition ([13]; cisplatin combination, concentration series, at 5 µM) was 4% and the inhibition [14] was -18.2% (inactive). The inhibition ([14]; measured here: combo with BGB IC20) was -17.6%, the inhibition ([14]; measured here: combo with cisplatin IC20) was -13.1% and the inhibition ([15]; at 0.5 µM) was -33.9% (inactive). The inhibition ([15]; cisplatin combination, at 0.5 µM) was -18.2%, the inhibition ([15]; cisplatin combination, at 5 µM) was 3.57% and the inhibition ([15]; measured here: BGB IC40 combination 0.05 uM, at 0.05 µM) was -9.17%. For the same compound, the inhibition ([15]; single agent, at 5 µM) was -31.7%, the inhibition ([16]; at 0.5 µM) was -20.6% (inactive) and the inhibition ([16]; cisplatin combo, at 5 µM) was -44.8%. The inhibition ([16]; measured here: BGB IC40 combination, at 0.05 µM) was -8.2%, the inhibition [16, 21] was -22.5% and the inhibition ([16]; single agent, at 5 µM) was -11.4%. The inhibition ([17]; at 0.5 µM) was -45.1% (inactive), the inhibition [17, 19] was -21.9% and the inhibition [17, 20] was -60.2%. The inhibition ([17]; single agent, at 0.05 µM) was -41.1% and the inhibition ([17]; single agent, at 5 µM) was -1.1%.
